Data: PubChem BioAssay (NCATS)
Inconclusive results are not listed. Calls of active or inactive are those of the source. The call rests on the fitted dose curve; in most records, active means well fitted curve in the direction sought with a large enough effect; inconclusive means small, poorly fitted or top-dose-only effect, or another doubt; inactive means no such curve, though single readings can be large; an effect the other way counts as inactive or inconclusive.

Key:
[1] = qHTS to identify inhibitors of the type 1 interferon - major histocompatibility complex class I in skeletal muscle: primary screen against the NCATS Pharmaceutical Collection (AID 1347407); settings: human skeletal muscle cells, IFN-b-induced MHC-I HiBiT luminescence, 24 h; series mostly up to 45.9 µM;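 further: luminescence of HiBiT knocked into endogenous HLA-B as interferon-induced MHC class I level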
How it was run: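 A qHTS format is used: 8-point, 1:5 compound series with 46 uM top final concentration, applied alongside 4 ng/ml IFN-beta to HLA-B*08:01-HiBiT knock-in myoblasts. Luminescence is measured after 24 h treatment.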

[2] = target: Protein phosphatase 1D (Homo sapiens) (UniProt O15297); experiment: RapidFire Mass Spectrometry qHTS Assay for Modulators of WT P53-Induced Phosphatase 1 (WIP1) (AID 1347424); settings: WIP1 dephosphorylation of phosphopeptide, RapidFire MS; series mostly up to 63 µM;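 further: amount of dephosphorylated VEPPL-S-QETFS peptide product formed by WIP1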; further: potency means the concentration at half of the fitted maximal effect
Chain of Protein phosphatase 1D (Homo sapiens) (O15297 whole entry, looked up): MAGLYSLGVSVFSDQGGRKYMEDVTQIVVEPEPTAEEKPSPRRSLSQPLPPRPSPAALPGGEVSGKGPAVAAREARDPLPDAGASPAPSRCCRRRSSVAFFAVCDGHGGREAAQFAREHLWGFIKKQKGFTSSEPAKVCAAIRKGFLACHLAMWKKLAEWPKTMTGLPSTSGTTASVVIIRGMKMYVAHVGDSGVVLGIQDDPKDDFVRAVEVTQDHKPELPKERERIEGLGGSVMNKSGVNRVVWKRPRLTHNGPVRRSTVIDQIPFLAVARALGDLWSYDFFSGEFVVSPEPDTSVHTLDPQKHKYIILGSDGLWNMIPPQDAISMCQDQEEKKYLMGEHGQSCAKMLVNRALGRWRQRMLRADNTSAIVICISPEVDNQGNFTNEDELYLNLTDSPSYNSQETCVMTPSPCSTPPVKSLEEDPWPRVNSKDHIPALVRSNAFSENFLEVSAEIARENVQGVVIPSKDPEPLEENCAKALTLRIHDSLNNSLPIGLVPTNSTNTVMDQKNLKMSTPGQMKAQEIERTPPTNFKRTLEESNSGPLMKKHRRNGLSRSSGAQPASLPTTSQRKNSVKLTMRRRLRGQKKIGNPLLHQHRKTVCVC
How it was run: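 RapidFire mass spectrometry measured dephosphorylated peptide after 5 min room-temperature reaction of 2 uM VEPPL-pS-QETFS with 10 nM WIP1 (50 mM Tris-HCl pH 7.5, 30 mM MgCl2, 0.1 mM EGTA, BSA), following 1 hr compound preincubation; 1 uM isotope-labelled product standard.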

[3] = target: Protein phosphatase 1D (Homo sapiens) (UniProt O15297); experiment: Rhodamine-PBP qHTS Assay for Modulators of WT P53-Induced Phosphatase 1 (WIP1) (AID 1347425); settings: recombinant WIP1, Rhodamine-PBP phosphate fluorescence, real-time; series mostly up to 57.5 µM
How it was run: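 The read-out is the change in Rhodamine-PBP fluorescence (f1 - f0, ex 525/em 598 nm) as Pi is released, read each minute for 11 min. Final reaction: 5 nM WIP1, 10 uM phosphopeptide VEPPL-pS-QETFS, 10 uM Rh-PBP, 50 mM Tris-HCl pH 7.5, 30 mM MgCl2. Compound was preincubated with enzyme for 1 hour at room temperature.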

[4] = target: Calcium and integrin-binding protein 1 (Homo sapiens) (UniProt Q99828); experiment: Primary qHTS for Identification of Calcium Integrin Binding Protein 1 (CIB1) Competitor (AID 1508620); settings: CIB1-GST / FITC-alphaIIb peptide fluorescence polarization; series mostly up to 114 µM; further: potency means the concentration at half of the fitted maximal effect
Chain of Calcium and integrin-binding protein 1 (Homo sapiens) (Q99828 whole entry, looked up): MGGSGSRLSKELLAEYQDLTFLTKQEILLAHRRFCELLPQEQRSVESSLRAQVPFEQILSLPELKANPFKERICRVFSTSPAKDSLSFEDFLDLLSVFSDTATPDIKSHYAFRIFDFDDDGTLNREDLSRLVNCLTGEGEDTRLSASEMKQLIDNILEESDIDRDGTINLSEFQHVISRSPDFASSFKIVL
How it was run: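 CIB1-GST (1 uM final) and compound incubated 15 min at room temperature before adding FITC-alphaIIb peptide tracer (100 nM final). Competition for binding read by fluorescence polarization (ex 480, em 540) after another 15 min at room temperature.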

[5] = Primary qHTS for inhibitors of La Crosse Virus (LACV) - induced cell death in SH-SY5Y cells (AID 1508616); settings: SH-SY5Y LACV cytopathicity rescue, ATP luminescence, 6 d; series mostly up to 4.29 µM;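 further: top concentration of the series differs between compounds; higher means more rescue of cells from virus-induced death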
How it was run: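 SH-SY5Y, 6000 cells/well; cpd via pin tool in DMSO; LACV 0.01 MOI; 6 d 37C 5% CO2; ATPLite, 5 min RT; luminescence normalized to ±virus DMSO controls.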

[6] = Counterscreen qHTS for small molecule stabilizers of the endoplasmic reticulum resident proteome: GLuc-NoTag assay (AID 1508627); settings: Gaussia luciferase NoTag secretion counterscreen, luminescence, thapsigargin 100 nM for final 4 h; series mostly up to 76.4 µM; further: potency means the concentration at half of the fitted maximal effect
How it was run: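 Counterscreen line: SH-SY5Y-GLuc-NoTag cells, treated with compound 19 hr before a 4 hr, 100 nM thapsigargin calcium depletion. Secreted Gaussia luciferase in the medium was measured by luminescence after coelenterazine was added (0.07x final), with cells unlysed.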

[7] = Confirmatory qHTS for small molecule stabilizers of the endoplasmic reticulum resident proteome: Secreted ER Calcium Modulated Protein (SERCaMP) assay (AID 1508628); settings: SERCaMP secreted luciferase ER calcium/proteostasis reporter; series mostly up to 76.3 µM; further: potency means the concentration at half of the fitted maximal effect; nearly all actives have a fitted effect of over 40% in size
How it was run: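 Reporter secretion upon ER calcium depletion (100 nM thapsigargin, 4 h, 37C) is measured as medium luminescence with coelenterazine, after 16 h compound pretreatment of SH-SY5Y-GLuc-SERCaMP cells; primary at three concentrations up to 38.3 uM, follow-up at 11 (up to 76.6 uM).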

[8] = qHTS to identify inhibitors of the type 1 interferon - major histocompatibility complex class I in skeletal muscle: primary screen against the NCATS Mechanism Interrogation Plate v5.0 (MIPE) Libary (AID 1347411); settings: iHSKM cells + IFN-b, HiBiT-tagged MHC-I luminescence, 24 h; series mostly up to 45.8 µM; further: potency means the concentration at half of the fitted maximal effect; nearly all actives have a fitted effect of over 65% in size
How it was run: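 Seed engineered human myoblasts (HLA-B HiBit) in medium without dexamethasone containing 4 ng/ml IFN-beta; after 1 hr add compound titrations (top 46 uM final). Incubate 24 hrs at 37 C, lyse 10 min with HiBiT reagent, read luminescence.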

[9] = target: Calcium and integrin-binding protein 1 (Homo sapiens) (UniProt Q99828); experiment: Confirmatory qHTS for Identification of Calcium Integrin Binding Protein 1 (CIB1) Competitor (AID 1508617); settings: CIB1 binding competition assay, biochemical qHTS; series mostly up to 114 µM; further: potency means the concentration at half of the fitted maximal effect; nearly all actives have a fitted effect of over 65% in size
How it was run: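 Compounds at up to 114 uM final met 1 uM GST-tagged CIB1 for 15 min at room temperature (HEPES pH 7.4, 5 mM CaCl2). FITC-labelled alphaIIb peptide, 100 nM, added; polarization read after 15 min more.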

Measured: Potency

O=C1C(=O)c2ccccc2C(O)=C1C1CCC(c2ccc(Cl)cc2)CC1 (stereo not drawn)
inactive: [1] | [2] | [3] | [4]

O=S(c1cc(Cl)cc(Cl)c1O)c1cc(Cl)cc(Cl)c1O
active: [2] 31.6 µM
inactive: [1] | [5] | [4]

CCCN(CCc1cccs1)[C@H]1CCc2c(O)cccc2C1
inactive: [2] | [3] | [5] | [4]

O=C(O)CCNC(=O)c1ccccc1
inactive: [2] | [3] | [5] | [4]

C#C[C@]1(O)CC[C@H]2[C@@H]3CCC4=Cc5oncc5C[C@]4(C)[C@H]3CC[C@@]21C
inactive: [2] | [3] | [5]

NS(=O)(=O)c1cc2c(cc1Cl)NC(CC1CCCC1)NS2(=O)=O (stereo not drawn)
inactive: [1] | [5] | [4]

Cc1c(-c2ccccc2)oc2c(C(=O)OCCN3CCCCC3)cccc2c1=O
inactive: [2] | [3] | [5] | [4]

CCN1CCN(C(=O)N[C@@H](C(=O)N[C@@H]2C(=O)N3C(C(=O)O)=C(CSc4nnnn4C)CS[C@H]23)c2ccc(O)cc2)C(=O)C1=O
inactive: [2] | [3] | [5] | [4]

O=C1OC2(c3ccccc31)c1cc(Br)c(O)c(Br)c1Oc1c2cc(Br)c(O)c1Br
inactive: [1] | [5] | [4] | [6]

O=C1c2cccc3c2[C@H](CCC3)CN1[C@@H]1CN2CCC1CC2
inactive: [2] | [3] | [5] | [4]

CC(=O)O[C@]1(C(C)=O)CC[C@H]2[C@@H]3C=C(Cl)C4=CC(=O)CC[C@]4(C)[C@H]3CC[C@@]21C
inactive: [2] | [3] | [5] | [4]

O=C(Nc1ncc([N+](=O)[O-])s1)c1cccs1
inactive: [5]

CC(=O)OCC1=C(C(=O)O)N2C(=O)[C@@H](NC(=O)CSc3ccncc3)[C@H]2SC1
inactive: [1] | [3] | [5] | [4]

CC(=O)OCC(=O)[C@H]1CC[C@H]2[C@@H]3CCC4=CC(=O)CC[C@]4(C)[C@H]3CC[C@]12C
inactive: [2] | [3] | [5] | [4]

CNCCCCOc1ccccc1Cc1ccccc1
inactive: [2] | [3] | [5] | [4]

CN1CCC[C@@H]1CCO[C@](C)(c1ccccc1)c1ccc(Cl)cc1
active: [7] 15.8 µM
inactive: [1] | [2] | [3] | [4]

O=C1C(CCS(=O)c2ccccc2)C(=O)N(c2ccccc2)N1c1ccccc1 (stereo not drawn)
inactive: [2] | [5] | [4]

C#C[C@]1(OC(C)=O)CC[C@H]2[C@@H]3CCC4=C/C(=N/O)CC[C@@H]4[C@H]3CC[C@@]21CC
inactive: [3] | [5] | [4]

CC1=C(C(=O)O)N2C(=O)[C@@H](NC(=O)[C@H](N)c3ccccc3)[C@H]2SC1
inactive: [2] | [3] | [5] | [4]

CCN(CC)CCOc1ccc2c(c1)C(=O)c1cc(OCCN(CC)CC)ccc1-2
inactive: [2] | [3] | [4]

CCCCCN=C(N)N/N=C/c1c[nH]c2ccc(OC)cc12
inactive: [2] | [3] | [5] | [4]
active: [8] 6.58 µM

CCC(Cc1c(I)cc(I)c(N)c1I)C(=O)O (stereo not drawn)
inactive: [1] | [5] | [4]

CCN(CC)CCOc1ccccc1C(=O)CCc1ccccc1
inactive: [2] | [3] | [5] | [4]

NCCNc1cccc2ccccc12
inactive: [2] | [3] | [5] | [4]

O=C(O)C1(C(=O)O)CCC1.[NH2-].[NH2-].[Pt+2]
active: [2] 11.2 µM
inactive: [1] | [5] | [4]

C=C[C@H]1CN2CC[C@H]1C[C@@H]2[C@@H](O)c1ccnc2ccc(OC)cc12
inactive: [2] | [3] | [5] | [6]

CN1CCN(C2=Nc3cc(F)ccc3Cc3ccccc32)CC1
active: [6] 28.2 µM | [7] 39.8 µM
inactive: [2] | [3] | [5] | [4]

CCN1/C(=C/C=C/c2sc3ccccc3[n+]2CC)Sc2ccccc21
inactive: [1] | [3] | [5] | [4]

CC(=O)Nc1ncc([N+](=O)[O-])s1
inactive: [1] | [3] | [5] | [4]

Oc1ccc(Cl)cc1Cc1cc(Cl)ccc1O
active: [2] 22.4 µM | [9] 44.7 µM | [4] 79.4 µM
inactive: [5]

NC(N)=NN=C(/C=C/c1ccc([N+](=O)[O-])o1)/C=C/c1ccc([N+](=O)[O-])o1
inactive: [5] | [4]

CCN(CC)CCNc1ccc(CO)c2sc3ccccc3c(=O)c12
inactive: [2] | [3] | [5] | [4]

NC(=O)n1c(O)c(C(=O)c2cccs2)c2cc(Cl)ccc21
inactive: [1] | [2] | [5]

CCCCC(CC)COC(=O)/C=C/c1ccc(OC)cc1 (stereo not drawn)
inactive: [2] | [3] | [5] | [4]
